PubChem BioAssay AID2061313 (National Center for Advancing Translational Sciences (NCATS), 2025)
Results filed as inconclusive are left out. Activity calls are given as the source filed them. Calls come from the whole dose curve; as a rule, active = well fitted curve in the direction sought with a large enough effect; inconclusive = small, poorly fitted or top-dose-only effect, or another doubt; inactive = no such curve, though single readings can be large or run the other way.

What follows are compounds tested against Aldehyde dehydrogenase 1A1 (Homo sapiens) (UniProt P00352) (assay: qHTS for Inhibitors of the Aldehyde Dehydrogenase Family (ALDH1A1) Validation screens). Conditions: fluorescence; Potency: ALDH1A1 inhibition validation qHTS; series mostly up to 39.8 µM; activity change, negative = inhibition: at the top concentration.
For `CC(C)N(CCC(=O)c1ccc2ccccc2c1)Cc1ccccc1`, the Potency was 0.0708 µM (active). In the case of `CC(C)(C)c1ccc(S(=O)(=O)/C=C/C#N)cc1`, the Potency is reported as 0.0891 µM (active). `O=c1c(-c2ccc(O)cc2)coc2cc(O[C@@H]3O[C@H](CO)[C@H](O)[C@H](O)[C@H]3O)ccc12` was tested, and the “activity change, negative = inhibition” value was -7.82% (inactive).
